Bioassay records from PubChem.
Sampled rows, rich in hits. Any-hit rate of the full collection: about 9.2%.
ELG1 repair inh – blocks ELG1-dependent DNA repair in HEK293T cells | HEK293T ELG1-luciferase reporter, luminescence, 16 h; DNA damage induced by 5-fluorouridine | Potency, µM (top dose mostly 46.1 µM), inactives show at the top dose activity change, negative = inhibition, hits mostly inhibitors | actives 2.3% (n = 330,000) | AID 504467; further: on the % scale 0 is the no-effect control and ±100 the full control effect; nearly all actives have a fitted effect of over 55% in size
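5-Fluorouridine DNA damage + compound/DMSO, 2,000 cells/well, 16 h, 37 °C/5% CO2. ONE-Glo, 30 min RT, luminescence. Readout = decrease in reporter signal.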
SMN2 splice up – enhancers of SMN2 splice variant expression; HEK293 SMN2-luciferase splicing reporter, luminescence, 30-36 h; Potency, µM (titrated, usually from 46.1 µM), inactives show at the highest dose activity change, positive = activation, usual class: activators; AID 1458; actives 2.8% (n = 210,000); further: % of control where 0% means no effect; nearly all actives have a fitted effect of over 55% in size
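qHTS luciferase splicing reporter: luminescence rises when SMN2 exon 7 is included in transfected HEK293 cells. Compound exposure lasted 30-36 h at 37C, with 4.5 mM final sodium butyrate as control, followed by a ONE-Glo read.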
ELG1 genotox – inducers of genotoxicity in HEK293T ELG1-luciferase cells; HEK293T ELG1-luciferase reporter, luminescence, 16 h; actives 1.3% (n = 330,000); AID 504466; Potency, µM (series often up to 46 µM), for the others: top-dose activity change, positive = activation, actives largely listed as activators; further: % of control where 0% means no effect; nearly all actives have a fitted effect of over 60% in size
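16 hr compound incubation (37 °C, 5% CO2) of HEK293T cells carrying luciferase-tagged ELG1; luciferase then measured by ONE-Glo luminescence after 30 min at RT.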
Rab9 prom act – activators of Rab9 promoter; Potency, µM (titrated, usually from 9.22 µM), for the others: at the highest dose activation, negative = inhibition, most hits filed as activators; actives 2.8% (n = 320,000); Huh7 Rab9 promoter-luciferase reporter, luminescence, 24 h; AID 485297; further: % of control where 0% means no effect; nearly all actives have a fitted effect of over 60% in size
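Rab9 promoter-driven luciferase in stably transfected Huh7 cells; 1500 cells/well rested 2 h, exposed to compound in DMSO for 24 h at 37 °C, 5% CO2. Luminescence read 10 min after adding luciferase reagent at ambient temperature.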
NPC1 promoter act – activates the NPC1 promoter | Huh7 NPC1 promoter luciferase reporter, 24 h | Potency, µM (doses to about 9.22 µM), for the others: at the top dose activation, usual class: activators | actives 2.4% (n = 320,000) | AID 485313; further: % of control where 0% means no effect; nearly all actives have a fitted effect of over 60% in size
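Luminescence read-out of NPC1 promoter-driven luciferase in stably transfected Huh7 cells; compounds delivered in DMSO and left 24 h at 37C, 5% CO2, qHTS titration format.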
FLuc modulator – counter-screen for miR-21 project: firefly luciferase inhibitors or activators; purified FLuc, Km substrates, luminescence inhibition; Potency, µM (doses to about 57.5 µM), for the others: at the top dose activity change, negative = inhibition, usual class: inhibitors; actives 6.9% (n = 360,000); AID 588342;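 further: plate controls were vehicle for no effect and reference inhibitor for full effect; nearly all actives have a fitted effect of over 55% in size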
Target sequence (P08659 whole entry, looked up): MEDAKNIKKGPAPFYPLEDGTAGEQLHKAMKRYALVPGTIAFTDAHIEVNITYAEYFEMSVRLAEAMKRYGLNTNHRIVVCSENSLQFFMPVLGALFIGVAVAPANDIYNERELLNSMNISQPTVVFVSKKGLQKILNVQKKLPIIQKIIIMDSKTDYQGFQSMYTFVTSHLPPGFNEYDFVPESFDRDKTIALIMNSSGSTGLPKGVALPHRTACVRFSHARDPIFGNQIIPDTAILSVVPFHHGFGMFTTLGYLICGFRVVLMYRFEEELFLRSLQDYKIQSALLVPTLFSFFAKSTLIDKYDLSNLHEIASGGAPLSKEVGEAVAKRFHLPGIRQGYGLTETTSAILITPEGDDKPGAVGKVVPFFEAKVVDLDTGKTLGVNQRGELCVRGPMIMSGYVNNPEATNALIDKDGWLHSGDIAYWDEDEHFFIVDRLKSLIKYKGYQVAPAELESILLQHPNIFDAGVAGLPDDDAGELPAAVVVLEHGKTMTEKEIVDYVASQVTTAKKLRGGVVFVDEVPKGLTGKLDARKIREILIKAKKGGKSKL
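Purified P. pyralis luciferase, 10 nM final, with Km-level 10 uM D-luciferin and 10 uM ATP in 50 mM Tris acetate pH 7.5, 10 mM Mg acetate, 0.01% Tween-20, 0.05% BSA; 6-point qHTS titration about 60 µM downward; luminescence read.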
An asterisk follows results filed as active; u = inconclusive; x = no result shown; [ ] = another dose, or the depositor's remark. The call rests on the fitted dose curve; in most records, active means well fitted curve in the direction sought with a large enough effect; inconclusive means small, poorly fitted or top-dose-only effect, or another doubt; inactive means no such curve, though single readings can be large; an effect the other way counts as inactive or inconclusive. Potency means the concentration at half of the fitted maximal effect.

SMILES	ELG1 repair inh	SMN2 splice up	ELG1 genotox	Rab9 prom act	NPC1 promoter act	FLuc modulator
Cc1ccccc1-n1c(O)c(/C=N/N2CCCCC2c2cccnc2)c(=O)[nH]c1=O (centres undefined)	-6%	-2%	-2%	-2%	-1%	-1%
C=CC[C@H](CC(=O)N(CCO)Cc1ccccc1)C(=O)NC[C@H](OC(=O)[C@@H](CC=C)CC(=O)OC(C)(C)C)c1ccccc1	21µM*	x	-8%	x	x	x
O=C(O)c1ccc(-n2c(O)c(/C=C3\C=Nc4ccccc43)c(=O)[nH]c2=O)cc1	-2%	x	0%	-4%	2%	19µM*
O=C(c1ccc(CNS(=O)(=O)c2ccc(Br)cc2)cc1)N1CCC2(CC1)OCCO2	u	-32%	-5%	-6%	-3%	6%
COc1ccccc1NS(=O)(=O)c1cc(NC(=O)c2ccc(Cl)nc2)ccc1N1CCCC1	16µM*	x	-5%	x	x	x
O=C(CSc1ccccc1)N1CCC2(CC1)OCCO2	u	13µM*	10µM*	u	u	u
Cc1nc2ccc(OC(=O)c3ccccc3)cc2s1	-5%	x	-4%	-4%	1%	8.5µM*
CCN(CC)c1ccc(/C=C/[N+](=O)[O-])cc1	u	14%	u	-3%	-6%	19µM*
CCN(CC)c1ccccc1	18%	-10%	2%	0%	10%	-1%
CN1C(=O)C(=Cc2ccc(SC3CCCCC3)o2)C(=O)N(C)C1=O	15%	-13%	15%	-1%	-4%	17µM*
O=C(O)CSCC(=O)O	x	-1%[9.22 µM]	x	x	x	x
CCCCn1c(N)c(C(=O)NCc2cccs2)c2nc3ccccc3nc21	23µM*	-10%	-3%	-10%	-2%	3%
Cc1ccc(-c2cc(C(F)F)n3ncc(C(=O)N4CCC5(CC4)OCCO5)c3n2)cc1	18µM*	1%	0%	-1%	-5%	2%
Cc1cc(C=C2C(=O)N(C)C(=S)N(C)C2=O)c(C)n1-c1ccncc1	26%	x	8%	-6%	-3%	27µM*
O=C(c1ccc(CNS(=O)(=O)c2ccccc2)cc1)N1CCC2(CC1)OCCO2	u	-38%	u	3.5µM*	u	u
O=C(CN1CCN(Cc2ccc(Cl)cc2)C1=O)N1CCC2(CC1)OCCO2	-8%	-7%	-1%	-3%	-2%	13%
Cc1cc(NC(=O)CCl)on1	-19%	27%	7%	2%	-6%	-2%
CC1N(C)c2cc(NC(=O)c3ccco3)c(P(=O)(Nc3ccc([N+](=O)[O-])cc3)N3CCOCC3)cc2C1(C)C (centres undefined)	18µM*	-29%	-13%	-26%	1%	6%
O=C(NCc1ccccc1)C(=O)NCC1OCCN1S(=O)(=O)c1ccc([N+](=O)[O-])cc1 (centres undefined)	u	-15%	-2%	17%	-2%	3%
N#CC(Cl)Cl	x	-4%	x	x	x	x
CCOc1ccc(/C=C/C(=O)C(C(N)=O)=C2SCCS2)cc1	u	-28%	8%	u	u	1.7µM*
COc1ccc(-c2cc(C(=O)N3CCC4(CC3)OCCO4)c3ccccc3n2)cc1	u	x	0%	u	26%	2.1µM*
COc1cc(C(=O)Nc2ccc(Br)cc2C(=O)c2ccccc2Cl)cc(OC)c1OC	-18%	-17%	1%	-9%	-6%	0%
C=C[C@H](Cc1ccccc1)N(Cc1ccccc1)S(=O)(=O)N(Cc1ccccc1)[C@H](C=C)Cc1ccccc1	u	x	-1%	x	x	x
O=C(Nc1ccc([As](=O)(O)O)cc1)Nc1cccc(Cl)c1Cl	x	-3%[9.22 µM]	x	x	x	x
SMILES	ELG1 repair inh	SMN2 splice up	ELG1 genotox	Rab9 prom act	NPC1 promoter act	FLuc modulator
C=C[C@@H]1CN2CC[C@H]1CC2[C@H](O)c1ccnc2ccccc12 (some centres undefined)	x	-7%[9.22 µM]	x	x	x	x
C=CC[C@@H](CC(=O)N(CCO)Cc1ccccc1)C(=O)NC[C@@H](OC(=O)[C@@H](CC=C)CC(=O)OC(C)(C)C)c1ccccc1	21µM*	x	-7%	x	x	x
c1ccc(OCCSc2nc3ccccc3[nH]2)cc1	u	u	13%	29%	u	17µM*
O=C(O)c1cc[c]([Hg][Cl])cc1	16%	0%	-2%	7%[46.1 µM]	9%[46.1 µM]	6.7µM*
Cc1ccc(S(=O)(=O)NP(=O)(Oc2ccccc2)Oc2ccccc2)cc1	0%	-26%	1%	-2%	0%	6%
Cc1ccc(OCC(=O)N2CCN(Cc3ccc([N+](=O)[O-])cc3)CC2)cc1	21µM*	x	-3%	-14%	-5%	-3%
CCOc1ccc(N)cc1	x	-4%	x	x	x	x
Nc1nc(SCc2ccc(Cl)cc2Cl)n[nH]1	u	u	21µM*	21%	20%	u
Cc1ccnc(-n2c(C)cc(C=C3C(=O)N(C)C(=S)N(C)C3=O)c2C)c1	0%	-3%	8%	-2%	1%	19µM*
Cc1ccc(C)c(NP(=O)(Oc2ccccc2)Oc2ccccc2)c1	8.2µM*	x	-15%	-1%[1.84 µM]	2%	2%
Nc1c(C(=O)NCCCc2ccccc2)c2nc3ccccc3nc2n1Cc1cccs1	15µM*	22%	-13%	-1%	-1%	0%
COc1ccc(CCNC(=O)c2c(N)n(CCN3CCOCC3)c3nc4ccccc4nc23)cc1OC	16µM*	-13%	-3%	1%	0%	-8%
C[C@@H]1CC[C@@H]2N(C1)C[C@H]1[C@@](O)([C@H](O)C[C@]3(O)[C@H]4CC[C@H]5[C@]6(O)O[C@]4(C[C@]13O)[C@@]5(C)CC[C@@H]6O)[C@@]2(C)O	x	-7%[9.22 µM]	x	x	x	x
Cn1c(=O)cc(SCC(=O)N2CCC3(CC2)OCCO3)c2ccc(Cl)cc21	u	20µM*	14%	-2%	-1%	1%
COc1ccc(-n2nc(C(=O)NCC(=O)N3CCC4(CC3)OCCO4)c3ccccc3c2=O)cc1	u	x	u	u	u	1.1µM*
O=C1/C(=C\c2ccccc2)C[C@@]2(O)[C@H]3Cc4ccc(O)c5c4[C@@]2(CCN3CC2CC2)[C@H]1O5	x	-63%	x	x	x	x
COc1ccc(N2CCN(Cc3nc4ccccc4[nH]3)CC2)cc1	9%	x	15%	29%	2%	2%
CC(C)c1ccc(C(O)(C(=O)O)c2ccc(C(C)C)cc2)cc1	x	-10%[9.22 µM]	x	x	x	x
COc1ccc(-n2nc(C(=O)NCC(=O)N3CCC4(CC3)OCCO4)c3ccccc3c2=O)cc1Cl	u	x	12%	u	u	1.2µM*
Cc1ccc(-c2cc(NC(=O)c3ccccc3)on2)cc1	u	x	u	2.2µM*	u	2.4µM*
